PubChem BioAssay (NCATS)
Records with an inconclusive call do not appear. Activity calls are given as the source filed them. Calls follow the shape of the dose curve; as a rule, active = well fitted curve in the direction sought with a large enough effect; inconclusive = small, poorly fitted or top-dose-only effect, or another doubt; inactive = no such curve, though single readings can be large; an effect the other way counts as inactive or inconclusive.

Key:
[1] = qHTS of pediatric cancer cell lines to identify multiple opportunities for drug repurposing: Confirmatory screen for DAOY cells (AID 1347114); also: nearly all actives have a fitted effect of over 65% in size; also: potency is read from the fitted curve at half-maximal effect; as to activity change, negative = cytotoxic: % is scaled to controls: 0 for no effect and ±100 for the full control effect
Summary of the method: (§1)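 Viability measured as metabolically active cells via CellTiter-Glo luminescence following 48 hours of compound exposure, 11-point dilutions in confirmatory testing. 500-1,000 cells/well plated 5 hours before dosing; controls were DMSO and 2.3 µM bortezomib.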

[2] = qHTS of pediatric cancer cell lines to identify multiple opportunities for drug repurposing: Confirmatory screen for SJ-GBM2 cells (AID 1347116); also: nearly all actives have a fitted effect of over 60% in size; also: potency is read from the fitted curve at half-maximal effect;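 as to activity change, negative = cytotoxic: plate controls were DMSO for no effect and bortezomib for full effect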
Summary of the method: as §1

[3] = qHTS of pediatric cancer cell lines to identify multiple opportunities for drug repurposing: Confirmatory screen for TC32 cells (AID 1347118);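 also: cells exposed to compound for 48 h before the read; nearly all actives have a fitted effect of over 65% in size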; also: potency is read from the fitted curve at half-maximal effect
Summary of the method: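 Measured quantity: luminescence from CellTiter-Glo, reflecting metabolically active TC32 cells following 48 h of compound. Curves came straight from multi-point titrations, with 8 or 11 points in primary and 11 in confirmatory screening.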

[4] = qHTS of pediatric cancer cell lines to identify multiple opportunities for drug repurposing: Confirmatory screen for MG 63 (6-TG R) cells (AID 1347119); also: nearly all actives have a fitted effect of over 55% in size; also: potency is read from the fitted curve at half-maximal effect
Summary of the method: (§2)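 Viability after 48 h compound treatment at 37C, 500-1,000 cells/well, read as ATP luminescence with CellTiter-Glo. Primary screens used 11-point (MIPE, 0.78 nM-46 µM) or 8-point (NPC, 0.59 nM-46 µM) final concentrations; follow-up screens used 11-point dilutions.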

[5] = qHTS of pediatric cancer cell lines to identify multiple opportunities for drug repurposing: Confirmatory screen for U-2 OS cells (AID 1347122); also: nearly all actives have a fitted effect of over 65% in size; also: potency is read from the fitted curve at half-maximal effect
Summary of the method: as §2

[6] = qHTS of pediatric cancer cell lines to identify multiple opportunities for drug repurposing: Confirmatory screen for RD cells (AID 1347124);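 also: cells exposed to compound for 48 h before viability readout; nearly all actives have a fitted effect of over 65% in size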; also: potency is read from the fitted curve at half-maximal effect; as to activity change, negative = cytotoxic: % is scaled to controls: 0 for no effect and ±100 for the full control effect
Summary of the method: as §2

[7] = qHTS of pediatric cancer cell lines to identify multiple opportunities for drug repurposing: Confirmatory screen for Rh18 cells (AID 1347125); also: nearly all actives have a fitted effect of over 55% in size; also: potency is read from the fitted curve at half-maximal effect; as to activity change, negative = cytotoxic: % is scaled to controls: 0 for no effect and ±100 for the full control effect
Summary of the method: as §2

[8] = qHTS of pediatric cancer cell lines to identify multiple opportunities for drug repurposing: Confirmatory screen for Rh30 cells (AID 1347126); also: nearly all actives have a fitted effect of over 55% in size; also: potency is read from the fitted curve at half-maximal effect; as to activity change, negative = cytotoxic: % is scaled to controls: 0 for no effect and ±100 for the full control effect
Summary of the method: as §2

[9] = qHTS of pediatric cancer cell lines to identify multiple opportunities for drug repurposing: Confirmatory screen for Saos-2 cells (AID 1347127); also: nearly all actives have a fitted effect of over 60% in size; also: potency is read from the fitted curve at half-maximal effect;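 as to activity change, negative = cytotoxic: plate controls were DMSO for no effect and bortezomib for full effect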
Summary of the method: as §2

[10] = qHTS of pediatric cancer cell lines to identify multiple opportunities for drug repurposing: Confirmatory screen for OHS-50 cells (AID 1347128);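 also: compound exposure lasted 48 h at 37 degrees C; nearly all actives have a fitted effect of over 55% in size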; also: potency is read from the fitted curve at half-maximal effect
Summary of the method: as §2

[11] = system: Zika virus NS2B-NS3 protease; experiment: Primary screen GU AMC qHTS for Zika virus inhibitors (AID 1347154); also: nearly all actives have a fitted effect of over 70% in size; also: potency is read from the fitted curve at half-maximal effect;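 as to activity change, negative = inhibition: 0% = no-inhibitor control and -100% = no-enzyme control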
Summary of the method: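 Unlinked Zika NS2B hydrophilic domain–NS3 protease complex at 25 nM in 10 mM Tris-HCl pH 8.0, 0.01% Tween 20, with an AMC peptide substrate. Fluorescence change (340/450 nm) over 15 min at room temperature, normalized to controls, fitted to 4-parameter Hill.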

[12] = qHTS of pediatric cancer cell lines to identify multiple opportunities for drug repurposing: Confirmatory screen for NB-EBc1 cells (AID 1347115);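 also: potency is read from the fitted curve at half-maximal effect; cells exposed to compound for 48 h before the viability read; nearly all actives have a fitted effect of over 45% in size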
Summary of the method: as §2

[13] = qHTS of pediatric cancer cell lines to identify multiple opportunities for drug repurposing: Confirmatory screen for BT-37 cells (AID 1347117); details: BT-37 pediatric cancer cells, viability; activity change, negative = cytotoxic: at 45.9 µM (top of the series)
Summary of the method: as §2

[14] = qHTS of pediatric cancer cell lines to identify multiple opportunities for drug repurposing: Confirmatory screen for SK-N-SH cells (AID 1347129);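 also: potency is read from the fitted curve at half-maximal effect; cells exposed to compound for 48 h before viability read; nearly all actives have a fitted effect of over 60% in size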
Summary of the method: as §2

[15] = qHTS of pediatric cancer cell lines to identify multiple opportunities for drug repurposing: Confirmatory screen for Rh41 cells (AID 1347123);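 also: potency is read from the fitted curve at half-maximal effect; 48 h compound exposure; nearly all actives have a fitted effect of over 60% in size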
Summary of the method: as §2

[16] = qHTS of pediatric cancer cell lines to identify multiple opportunities for drug repurposing: Confirmatory screen for control Hh wild type fibroblast cells (AID 1347121); also: nearly all actives have a fitted effect of over 70% in size; also: potency is read from the fitted curve at half-maximal effect
Summary of the method: as §2

Furin (Homo sapiens) = Furin (Homo sapiens) (UniProt P09958); experiment: Furin counterscreen qHTS for Zika virus inhibitors (AID 1347149);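 also: purified recombinant full-length human furin enzyme at 5 nM; fluorescence gain from furin cutting a BOC-RVRR-AMC peptide substrate over 15 min; top concentration of the series differs between compounds; plate controls were no-inhibitor control for no effect and no-enzyme control for full effect; nearly all actives have a fitted effect of over 70% in size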
Summary of the method: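 Counterscreen measures cleavage of 2 microM BOC-RVRR-AMC, below its ~15 microM Km, by 5 nM full-length human furin at pH 7.0 after a 15-min compound preincubation. Inhibition derives from the 15-min fluorescence increase at 37C.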

[17] = system: Zika virus NS2B-NS3 protease (linked construct); experiment: Confirmatory screen NINDS AMC qHTS for Zika virus inhibitors (AID 1347152); also: potency is read from the fitted curve at half-maximal effect; nearly all actives have a fitted effect of over 70% in size
Summary of the method: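 Enzyme (1 nM, linked construct) was preincubated with compound for 15 minutes at room temperature in 10 mM Tris-HCl pH 8.0 with 0.01% Tween 20. Bz-Nle-Lys-Arg-Arg-AMC was then added to 10 microM, and AMC fluorescence was recorded immediately and after 15 minutes.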

Furin (Homo sapiens), sequence (P09958 whole entry, looked up): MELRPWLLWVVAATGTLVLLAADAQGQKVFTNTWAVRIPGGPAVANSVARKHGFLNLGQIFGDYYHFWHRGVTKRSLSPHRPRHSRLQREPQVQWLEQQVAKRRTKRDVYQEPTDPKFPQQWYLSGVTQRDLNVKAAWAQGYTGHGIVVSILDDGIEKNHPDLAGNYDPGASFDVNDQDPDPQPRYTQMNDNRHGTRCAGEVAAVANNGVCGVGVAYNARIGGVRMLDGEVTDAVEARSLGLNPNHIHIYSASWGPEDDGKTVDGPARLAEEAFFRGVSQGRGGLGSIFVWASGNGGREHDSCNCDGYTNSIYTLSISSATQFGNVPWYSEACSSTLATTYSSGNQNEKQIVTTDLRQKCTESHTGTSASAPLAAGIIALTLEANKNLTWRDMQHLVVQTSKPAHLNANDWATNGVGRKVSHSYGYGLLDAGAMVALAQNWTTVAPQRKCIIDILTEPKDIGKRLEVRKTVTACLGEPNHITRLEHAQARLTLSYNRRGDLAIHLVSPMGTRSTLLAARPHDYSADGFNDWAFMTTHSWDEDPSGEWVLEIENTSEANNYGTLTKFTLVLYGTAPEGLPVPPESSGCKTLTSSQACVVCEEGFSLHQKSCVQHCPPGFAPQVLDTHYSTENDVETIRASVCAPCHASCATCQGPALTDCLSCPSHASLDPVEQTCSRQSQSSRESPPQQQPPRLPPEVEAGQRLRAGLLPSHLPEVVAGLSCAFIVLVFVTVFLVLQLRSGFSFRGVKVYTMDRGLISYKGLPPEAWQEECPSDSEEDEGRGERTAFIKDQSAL

O=S(=O)(O)CCSSCCS(=O)(=O)O
inactive: Potency [1] | Potency [2] | Potency [3] | Potency [4] | Potency [5] | Potency [6] | Potency [7] | Potency [8] | Potency [9] | Potency [10] | Potency [11]

CC[C@@]1([C@@H]2O[C@@H]([C@H]3O[C@@](O)(CO)[C@H](C)C[C@H]3C)C[C@H]2C)CC[C@H]([C@]2(C)CC[C@]3(C[C@H](O)[C@@H](C)[C@@H]([C@@H](C)[C@@H](OC)[C@H](C)C(=O)O)O3)O2)O1
inactive: Potency [11]
active: Potency [1] 3230 nM | Potency [12] 1620 nM | Potency [2] 1150 nM | Potency [13] 204 nM | Potency [3] 288 nM | Potency [4] 512 nM | Potency [6] 2290 nM | Potency [9] 723 nM | Potency [10] 456 nM

O=C1NC(=O)[C@@H](c2cn3c4c(cccc24)CCC3)[C@H]1c1c[nH]c2ccccc12
inactive: Potency [11]
active: Potency [1] 2080 nM | Potency [13] 1850 nM | Potency [3] 827 nM | Potency [4] 1170 nM | Potency [9] 928 nM

O=C1NC(=O)C(=Cc2ccc3nccc(-c4ccncc4)c3c2)S1
inactive: Potency [3]
active: Potency [1] 8270 nM | Potency [4] 1040 nM | Potency [6] 7370 nM | Potency [8] 6570 nM | Potency [9] 2930 nM

C[C@@H](Oc1ccc2[nH]nc(C=Cc3cnn(CCO)c3)c2c1)c1c(Cl)cncc1Cl
inactive: Potency [11]
active: Potency [1] 18500 nM | Potency [2] 18500 nM | Potency [3] 2330 nM | Potency [4] 737 nM | Potency [6] 5220 nM | Potency [7] 3690 nM | Potency [8] 4140 nM | Potency [9] 2610 nM | Potency [10] 4140 nM

COc1cccc2c1C(=O)c1c(O)c3c(c(O)c1C2=O)C[C@@](O)(C(=O)CO)C[C@H]3O[C@H]1C[C@H](N)[C@H](O)[C@H](C)O1
active: Potency [1] 3690 nM | Potency [2] 928 nM | Potency [13] 293 nM | Potency [3] 261 nM | Potency [6] 5220 nM | Potency [7] 1470 nM | Potency [8] 1170 nM | Potency [14] 590 nM
inactive: Potency [11]

CC(C=CC1=C(C)CCCC1(C)C)=CC=CC(C)=CC(=O)Nc1ccc(O)cc1
active: Potency [1] 33900 nM | Potency [12] 13500 nM | Potency [2] 2400 nM | Potency [13] 38000 nM | Potency [3] 2140 nM | Potency [4] 42700 nM | Potency [5] 12000 nM | Potency [15] 5370 nM | Potency [7] 42700 nM | Potency [9] 38000 nM

Cn1cc(CNCC2CCN(c3ncc(C(=O)NO)cn3)CC2)c2ccccc21
active: Potency [1] 261 nM | Potency [2] 208 nM | Potency [4] 131 nM | Potency [5] 208 nM | Potency [6] 329 nM | Potency [7] 131 nM | Potency [8] 293 nM | Potency [9] 208 nM | Potency [14] 469 nM
inactive: Potency [11]

COc1ccc(S(=O)(=O)Nc2cccnc2Nc2ccc(O)cc2)cc1
active: Potency [1] 369 nM | Potency [13] 1310 nM | Potency [3] 737 nM | Potency [4] 465 nM | Potency [5] 827 nM | Potency [6] 928 nM | Potency [9] 522 nM
inactive: Potency [16] | Potency [7] | Potency [8] | Potency [11]

CCC(C=C[C@@H]1OC(=O)C=C[C@H]1C)=C[C@H](C)CC=CC(C)=C[C@@H](C)C(=O)[C@@H](C)[C@H](O)[C@@H](C)CC(C)=CC(=O)O
active: Potency [1] 12.8 nM | Potency [12] 36.1 nM | Potency [13] 5.7 nM | Potency [3] 14.4 nM | Potency [5] 9.1 nM | Potency [15] 12.8 nM | Potency [6] 12.8 nM | Potency [7] 9.1 nM
inactive: activity change, negative = inhibition [11] 23.8% [at 2.16 µM]

COc1cc([C@@H]2c3cc4c(cc3[C@H](O)[C@H]3COC(=O)[C@@H]23)OCO4)cc(OC)c1OC
inactive: Potency [16] | Potency [7] | Potency [8] | Potency [11]
active: Potency [1] 414 nM | Potency [12] 3290 nM | Potency [13] 1170 nM | Potency [3] 465 nM | Potency [4] 737 nM | Potency [5] 1850 nM | Potency [6] 928 nM | Potency [9] 522 nM

C=CCNC1=C2C[C@@H](C)C[C@H](OC)[C@@H](O)[C@@H](C)C=C(C)[C@H](OC(N)=O)[C@@H](OC)C=CC=C(C)C(=O)NC(=CC1=O)C2=O
inactive: Potency [11]
active: Potency [1] 4650 nM | Potency [2] 165 nM | Potency [13] 92.8 nM | Potency [3] 522 nM | Potency [4] 2610 nM | Potency [6] 131 nM | Potency [7] 585 nM | Potency [8] 4140 nM | Potency [14] 1870 nM

CN[C@@H]1C[C@H]2O[C@@](C)([C@H]1OC)n1c3ccccc3c3c4c(c5c6ccccc6n2c5c31)C(=O)N[C@H]4O
active: Potency [1] 1470 nM | Potency [12] 2610 nM | Potency [2] 2610 nM | Potency [13] 2610 nM | Potency [3] 414 nM | Potency [4] 104 nM | Potency [16] 10400 nM | Potency [5] 369 nM | Potency [15] 1040 nM | Potency [7] 1470 nM | Potency [9] 585 nM | Potency [17] 19200 nM | Potency [11] 21500 nM
inactive: Potency (Furin (Homo sapiens))

CCOC(=O)N1CCN([N+]([O-])=NOc2ccc([N+](=O)[O-])cc2C#N)CC1
inactive: Potency [16] | Potency [11]
active: Potency [1] 2330 nM | Potency [13] 3290 nM | Potency [3] 2330 nM | Potency [15] 18500 nM
